Laboratory results from PubChem BioAssay (Tox21).
Results filed as inconclusive are left out. The source made the active and inactive calls. Unless noted, calls come from the whole dose curve; as a rule, active = well fitted curve in the direction sought with a large enough effect in the repeat runs; inconclusive = weak or mixed curves; inactive = no such curve, though single readings can be large; an effect the other way counts as inactive or inconclusive.

Tests used:
[1] = qHTS assay to identify small molecule antagonists of the peroxisome proliferator-activated receptor gamma (PPARg) signaling pathway - cell viability counter screen (AID 743194); details: Potency: co-treated with 50 nM rosiglitazone unless noted; note: nearly all actives have a fitted effect of over 55% in size; note: potency is the fitted concentration of half-maximal effect
Summary of the method: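 PPARg-UAS-bla HEK293H cells were plated, rested 5 h at 37 C, then treated with compounds plus rosiglitazone (50 nM final) for 17 h at 37 C; viability was then read by CellTiter-Glo luminescence after 30 min at room temperature.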

[2] = qHTS assay for small molecule activators of the heat shock response signaling pathway - cell viability counter screen (AID 743209); note: nearly all actives have a fitted effect of over 50% in size; note: potency is the fitted concentration of half-maximal effect
Summary of the method: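 HSE-bla HeLa cells plated overnight, then exposed to Tox21 compounds (23 nL in DMSO) for 5 h at 37 C. After the bla reporter read, CellTiter-Glo was added in the same wells and luminescence read after 30 min at room temperature.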

[3] = qHTS assay to identify small molecule agonists of the peroxisome proliferator-activated receptor delta (PPARd) signaling pathway - cell viability counter screen (AID 743211); note: nearly all actives have a fitted effect of over 55% in size; note: potency is the fitted concentration of half-maximal effect
Summary of the method: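 Tox21 library compounds, delivered in DMSO, were incubated 17 h with PPARd-bla HEK293H cells; cytotoxicity was taken from CellTiter-Glo luminescence read 30 min after reagent addition.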

[4] = qHTS assay to identify small molecule agonists of the farnesoid-X-receptor (FXR) signaling pathway - cell viability counter screen (AID 743218); note: nearly all actives have a fitted effect of over 45% in size; note: potency is the fitted concentration of half-maximal effect
Summary of the method: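 FXR-UAS-bla HEK 293T cells exposed to compounds for 16 h at 37C. Cytotoxicity read in the same wells by CellTiter-Glo luminescence after 30 min at room temperature, following the beta-lactamase FRET read.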

[5] = molecular target: Vitamin D3 receptor (Homo sapiens) (UniProt P11473); assay: qHTS assay to identify small molecule agonists of the vitamin D receptor (VDR) signaling pathway (AID 743222; calls by dose curve)
Vitamin D3 receptor (Homo sapiens), sequence (P11473 whole entry, looked up): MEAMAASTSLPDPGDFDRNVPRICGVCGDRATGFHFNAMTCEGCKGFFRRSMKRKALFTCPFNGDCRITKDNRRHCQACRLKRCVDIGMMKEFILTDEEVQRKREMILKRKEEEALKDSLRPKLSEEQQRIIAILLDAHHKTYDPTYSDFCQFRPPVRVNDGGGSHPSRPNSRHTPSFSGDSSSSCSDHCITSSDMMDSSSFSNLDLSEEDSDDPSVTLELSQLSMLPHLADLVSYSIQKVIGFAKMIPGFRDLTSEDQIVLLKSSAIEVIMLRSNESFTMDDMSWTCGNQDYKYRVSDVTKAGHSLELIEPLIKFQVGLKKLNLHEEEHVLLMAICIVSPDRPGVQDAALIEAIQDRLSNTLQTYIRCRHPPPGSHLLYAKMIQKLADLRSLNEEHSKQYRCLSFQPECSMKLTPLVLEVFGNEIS
Summary of the method: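 VDR-bla cells plated 4 h at 37 C, then exposed to compounds for 16 h at 37 C. Beta-lactamase reporter activity measured by fluorescence after 2 h room-temperature loading with LiveBLAzer B/G FRET substrate.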

[6] = molecular target: Peroxisome proliferator-activated receptor gamma (Homo sapiens) (UniProt P37231); assay: qHTS assay to identify small molecule antagonists of the peroxisome proliferator-activated receptor gamma (PPARg) signaling pathway (AID 743191; calls by dose curve; note: series mostly up to about 63 µM; nearly all actives have a fitted effect of over 30% in size)
Peroxisome proliferator-activated receptor gamma (Homo sapiens), sequence (P37231 whole entry, looked up): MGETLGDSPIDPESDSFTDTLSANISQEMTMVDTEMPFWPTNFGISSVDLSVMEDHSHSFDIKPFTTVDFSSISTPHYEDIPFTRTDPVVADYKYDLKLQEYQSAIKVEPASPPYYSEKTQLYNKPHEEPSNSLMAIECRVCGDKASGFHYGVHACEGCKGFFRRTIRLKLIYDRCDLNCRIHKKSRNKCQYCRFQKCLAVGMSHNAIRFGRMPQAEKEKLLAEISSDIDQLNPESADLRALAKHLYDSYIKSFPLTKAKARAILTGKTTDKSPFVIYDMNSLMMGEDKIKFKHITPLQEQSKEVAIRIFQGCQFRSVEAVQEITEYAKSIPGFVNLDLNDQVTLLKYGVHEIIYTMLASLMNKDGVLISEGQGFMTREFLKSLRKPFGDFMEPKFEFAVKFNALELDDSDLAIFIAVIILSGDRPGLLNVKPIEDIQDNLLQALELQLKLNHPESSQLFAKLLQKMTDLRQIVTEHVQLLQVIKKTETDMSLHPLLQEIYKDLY
Summary of the method: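 GeneBLAzer PPARg UAS-bla HEK293H cells carrying a UAS-driven beta-lactamase reporter were plated at 3000 cells/well, preincubated 5 h at 37C, then given compound for 17 h at 37C; LiveBLAzer B/G FRET substrate was read after 1 h at room temperature.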

[7] = qHTS assay for small molecule agonists of the antioxidant response element (ARE) signaling pathway - cell viability counter screen (AID 743203; calls by dose curve; note: nearly all actives have a fitted effect of over 55% in size)
Summary of the method: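 ARE-bla HepG2 cells were plated, rested 5 h at 37C/5% CO2, then exposed to compounds in DMSO for 16 h. Viability was read as CellTiter-Glo luminescence after 30 min at room temperature, in the same wells as the ARE screen.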

[8] = qHTS assay for small molecule activators of the heat shock response signaling pathway (AID 743210; active = well fitted activation curve with a large enough effect in the signal ratio in the repeat runs, with a control signal flat, not every such curve was filed as active; the % refers to the signal ratio;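 note: HeLa cells with beta-lactamase reporter driven by heat shock elements; series mostly up to about 63 µM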)
Summary of the method: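 Reporter gene assay: HeLa cells stably bearing an HSE-bla construct, compound treatment 5 h at 37 C, LiveBLAzer substrate 2.5 h at RT, fluorescence intensity.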

[9] = qHTS assay to identify small molecule antagonists of the peroxisome proliferator-activated receptor delta (PPARd) signaling pathway - cell viability counter screen (AID 743213); note: nearly all actives have a fitted effect of over 50% in size; note: potency is the fitted concentration of half-maximal effect
Summary of the method: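 PPARd-bla HEK293H cells (3000/well) got compound plus 300 nM L165041 agonist for 17 h at 37 C. Viability in the same wells came from CellTiter-Glo luminescence after 30 min at room temperature.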

[10] = molecular target: Bile acid receptor (Homo sapiens) (UniProt Q96RI1); assay: qHTS assay to identify small molecule antagonists of the farnesoid-X-receptor (FXR) signaling pathway (AID 743217; active = well fitted inhibition curve with a large enough effect in the signal ratio in the repeat runs, not every such curve was filed as active; the % refers to the signal ratio)
Bile acid receptor (Homo sapiens), sequence (Q96RI1 whole entry, looked up): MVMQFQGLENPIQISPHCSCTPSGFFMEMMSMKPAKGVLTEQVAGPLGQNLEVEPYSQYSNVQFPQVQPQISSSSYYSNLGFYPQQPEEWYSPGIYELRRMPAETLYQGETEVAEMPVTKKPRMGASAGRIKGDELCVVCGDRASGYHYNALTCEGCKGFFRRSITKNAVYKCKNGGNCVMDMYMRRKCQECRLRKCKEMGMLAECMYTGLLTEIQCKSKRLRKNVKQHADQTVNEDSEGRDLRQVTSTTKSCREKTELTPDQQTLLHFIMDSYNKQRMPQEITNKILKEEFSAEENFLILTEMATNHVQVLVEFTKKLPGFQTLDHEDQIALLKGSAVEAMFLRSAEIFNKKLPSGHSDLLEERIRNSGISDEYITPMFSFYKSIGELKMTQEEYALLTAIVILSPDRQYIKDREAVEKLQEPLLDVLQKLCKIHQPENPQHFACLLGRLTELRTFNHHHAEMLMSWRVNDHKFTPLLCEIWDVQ
Summary of the method: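 FXR-UAS-bla HEK 293T cells (beta-lactamase reporter) given compound plus chenodeoxycholic acid (50 uM final), 16 h at 37C. LiveBLAzer B/G FRET substrate added for 2 h at room temperature; fluorescence read.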

[11] = molecular target: Bile acid receptor (Homo sapiens) (UniProt Q96RI1); assay: qHTS assay to identify small molecule agonists of the farnesoid-X-receptor (FXR) signaling pathway (AID 743220; active = well fitted activation curve with a large enough effect in the signal ratio in the repeat runs, not every such curve was filed as active; the % refers to the signal ratio)
Summary of the method: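 Beta-lactamase reporter under UAS control in GeneBLAzer FXR HEK 293T cells (5000/well) measured with LiveBLAzer FRET substrate after 2 h at room temperature. Compound exposure lasted 16 h at 37C.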

[12] = qHTS assay to identify small molecule antagonists of the farnesoid-X-receptor (FXR) signaling pathway - cell viability counter screen (AID 743221; active = well fitted cell-killing curve with a large enough effect in the repeat runs, not every such curve was filed as active; note: nearly all actives have a fitted effect of over 50% in size; note: potency is the fitted concentration of half-maximal effect)
Summary of the method: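 Cytotoxicity is taken from ATP luminescence (CellTiter-Glo, 30 min, room temperature) in FXR-bla HEK 293T cells previously incubated 16 h at 37 C with compound and chenodeoxycholic acid at 50 uM final.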

[13] = molecular target: Vitamin D3 receptor (Homo sapiens) (UniProt P11473); assay: qHTS assay to identify small molecule antagonists of the vitamin D receptor (VDR) signaling pathway (AID 743223; active = well fitted inhibition curve with a large enough effect in the signal ratio in the repeat runs, not every such curve was filed as active; the % refers to the signal ratio)
Summary of the method: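 Quantitative HTS in VDR-bla reporter cells stimulated with 1alpha,25-dihydroxyvitamin D3, 3 nM final. Compound exposure 16 h, 37C, 5% CO2. Read-out: beta-lactamase FRET substrate fluorescence, 2 h RT.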

[14] = qHTS assay for small molecule agonists of the antioxidant response element (ARE) signaling pathway (AID 743202; active = well fitted activation curve with a large enough effect in the signal ratio in the repeat runs, not every such curve was filed as active; the % refers to the signal ratio; note: potency is the fitted concentration of half-maximal effect)
Summary of the method: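 Compounds delivered in DMSO to ARE-bla HepG2 cells (2,000 cells/well, pre-incubated 5 h) and left 16 h at 37 C. LiveBLAzer B/G FRET substrate then added for 2 h at RT before fluorescence reading.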

[15] = molecular target: Peroxisome proliferator-activated receptor delta (Homo sapiens) (UniProt Q03181); assay: qHTS assay to identify small molecule agonists of the peroxisome proliferator-activated receptor delta (PPARd) signaling pathway (AID 743212; calls by dose curve)
Peroxisome proliferator-activated receptor delta (Homo sapiens), sequence (Q03181 whole entry, looked up): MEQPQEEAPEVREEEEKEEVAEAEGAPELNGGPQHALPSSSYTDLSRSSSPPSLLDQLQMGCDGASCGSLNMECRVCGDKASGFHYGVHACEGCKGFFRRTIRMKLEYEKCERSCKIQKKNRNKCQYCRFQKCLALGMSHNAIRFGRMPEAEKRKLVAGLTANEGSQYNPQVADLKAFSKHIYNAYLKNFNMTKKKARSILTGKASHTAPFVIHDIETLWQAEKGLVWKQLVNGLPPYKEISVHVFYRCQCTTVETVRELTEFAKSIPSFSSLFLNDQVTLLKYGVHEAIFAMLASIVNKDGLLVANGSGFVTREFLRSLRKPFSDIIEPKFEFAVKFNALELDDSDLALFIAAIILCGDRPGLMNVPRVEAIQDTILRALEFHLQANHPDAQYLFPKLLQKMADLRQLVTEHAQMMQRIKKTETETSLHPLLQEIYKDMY
Summary of the method: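 A PPARd-bla HEK293H line with beta-lactamase under an Upstream Activator Sequence is treated with compounds at 37 C. Substrate loading for 2 h at room temperature precedes the fluorescence measurement.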

[16] = molecular target: Peroxisome proliferator-activated receptor delta (Homo sapiens) (UniProt Q03181); assay: qHTS assay to identify small molecule antagonists of the peroxisome proliferator-activated receptor delta (PPARd) signaling pathway (AID 743215; active = well fitted inhibition curve with a large enough effect in the signal ratio in the repeat runs, not every such curve was filed as active; the % refers to the signal ratio;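 note: cells stimulated with agonist L165041 at 300 nM final during compound exposure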; note: potency is the fitted concentration of half-maximal effect)
Summary of the method: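 PPARd-bla HEK293H cells (UAS-bla reporter) preincubated 5 h, then given compound plus 300 nM final L165041 agonist for 17 h at 37 C. Beta-lactamase activity read by LiveBLAzer B/G FRET substrate fluorescence after 2 h at room temperature.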

[17] = qHTS assay to identify small molecule that activate the aryl hydrocarbon receptor (AhR) signaling pathway - cell viability counter screen (AID 743086);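 note: HepG2 liver cells carrying the AhR DRE luciferase reporter; series mostly up to about 70 µM; nearly all actives have a fitted effect of over 45% in size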
Summary of the method: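 HepG2-AhR-luc (HG2L7.5c1) cells, 4000/well, were preincubated 5 h at 37C, exposed to compound in qHTS format for 24 hr at 37C, then given CellTiter-Fluor for 30 min; viability was read as fluorescence in the reporter wells.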

[18] = molecular target: Aryl hydrocarbon receptor (Homo sapiens) (UniProt P35869); assay: qHTS assay to identify small molecule that activate the aryl hydrocarbon receptor (AhR) signaling pathway (AID 743085);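 note: HG2L7.5c1 human HepG2 liver cells with stably integrated DRE-driven firefly reporter; series mostly up to about 70 µM; nearly all actives have a fitted effect of over 15% in size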
Aryl hydrocarbon receptor (Homo sapiens), sequence (P35869 whole entry, looked up): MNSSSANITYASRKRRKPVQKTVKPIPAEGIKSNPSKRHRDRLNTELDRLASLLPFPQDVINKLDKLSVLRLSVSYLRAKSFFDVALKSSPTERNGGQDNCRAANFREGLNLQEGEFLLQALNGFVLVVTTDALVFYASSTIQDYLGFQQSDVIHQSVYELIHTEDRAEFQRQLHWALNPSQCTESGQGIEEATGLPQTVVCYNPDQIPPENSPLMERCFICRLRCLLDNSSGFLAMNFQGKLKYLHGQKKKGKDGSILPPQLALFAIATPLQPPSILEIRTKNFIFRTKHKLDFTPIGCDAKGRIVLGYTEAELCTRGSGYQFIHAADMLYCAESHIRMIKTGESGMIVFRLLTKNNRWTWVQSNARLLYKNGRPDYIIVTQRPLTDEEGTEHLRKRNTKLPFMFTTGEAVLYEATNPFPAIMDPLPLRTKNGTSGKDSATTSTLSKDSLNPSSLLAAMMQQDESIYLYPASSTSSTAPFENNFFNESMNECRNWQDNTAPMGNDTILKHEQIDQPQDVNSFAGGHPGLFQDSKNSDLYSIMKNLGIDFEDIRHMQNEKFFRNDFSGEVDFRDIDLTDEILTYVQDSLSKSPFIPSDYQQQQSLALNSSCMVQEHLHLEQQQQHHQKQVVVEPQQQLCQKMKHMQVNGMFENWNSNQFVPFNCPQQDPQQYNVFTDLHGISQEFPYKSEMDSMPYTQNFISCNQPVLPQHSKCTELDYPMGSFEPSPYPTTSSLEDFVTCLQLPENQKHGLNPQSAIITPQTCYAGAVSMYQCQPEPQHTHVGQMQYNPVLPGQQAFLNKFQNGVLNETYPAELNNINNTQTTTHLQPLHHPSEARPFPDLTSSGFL
Summary of the method: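 A multiplexed format paired cell viability (CellTiter-Fluor fluorescence) with AhR-dependent luciferase output (ONE-Glo luminescence) in the same wells of HepG2 DRE-luc cells after 24 h compound exposure at 37C.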

[19] = molecular target: Peroxisome proliferator-activated receptor gamma (Homo sapiens) (UniProt P37231); assay: qHTS assay to identify small molecule agonists of the peroxisome proliferator-activated receptor gamma (PPARg) signaling pathway (AID 743094; active = well fitted activation curve with a large enough effect in the signal ratio in the repeat runs, not every such curve was filed as active; the % refers to the signal ratio)
Summary of the method: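 GeneBLAzer PPARg UAS-bla HEK293H cells were plated, rested 5 h, then exposed to compounds for 17 h at 37C. Beta-lactamase activity was read by LiveBLAzer B/G FRET substrate fluorescence after 1 h at room temperature.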

Measured: Potency

C[C@]12CC[C@H]3[C@@H](CCC4=CC(=O)CC[C@@H]43)[C@@H]1CC[C@@H]2OC(=O)CCc1ccco1
inactive: [5]
active: [1] 29.8 µM [setting not given] | [2] 13.3 µM | [3] 26.6 µM | [4] 21.1 µM

C[C@@H]1CC2=CC(=O)CC[C@@H]2[C@H]2CC[C@@]3(C)[C@@H](CC[C@]3(C)O)[C@@H]21
not listed: [3] | [14] | [15] | [16] | [17] | [18] | [19]
inactive: all other assays above

CC[N+]1(CC)CCC(OC(=O)C(O)(c2ccccc2)c2ccccc2)C1 (stereo not given)
not listed: [6] | [11] | [15] | [16] | [17] | [18] | [19]
inactive: all other assays above

Nc1ccc(Cl)cc1C(=O)c1ccccc1F
inactive: [1] | [7] | [2] | [8] | [3] | [15] | [16] | [10] | [11] | [12]

O=c1[nH]c2cc(Cl)ccc2n1C1CCNCC1
not listed: [14] | [17] | [18] | [19]
inactive: all other assays above

Cc1cc(C2CC2)nc(Nc2ccccc2)n1
inactive: [17] | [1] | [7] | [2] | [4] | [12] | [5]
active: [14] 27.3 µM

CCn1cc[n+](C)c1 (tested in a mixture with another compound)
inactive: [1] | [14] | [7] | [2] | [9] | [4]

C[C@]12Cc3cn[nH]c3C[C@@H]1CC[C@@H]1[C@@H]2CC[C@@]2(C)[C@H]1CC[C@]2(C)O
active: [14] 26.6 µM | [9] 29.8 µM | [12] 33.5 µM
inactive: [1] | [7] | [2] | [11] | [5]

CO/N=C(\C(=O)OC)c1ccccc1CO/N=C(\C)c1cccc(C(F)(F)F)c1
active: [9] 21.9 µM | [16] 4.9 µM
inactive: [18] | [17] | [2] | [5]

CCCCCCCc1ccc(O)cc1
inactive: [19] | [1] | [2] | [8] | [15] | [12] | [5]
active: [3] 21.9 µM

N#Cc1c2ccccc2cc2ccccc12
inactive: [1] | [7] | [2] | [12]

c1ccc2c(c1)cc1ccc3cccc4ccc2c1c34
inactive: [1] | [7] | [2] | [3] | [4] | [12]
